Data as given in the supplement of paper PMC9254222.
The full ranking holds about 1,100 compounds; the median of “Wnt reporter firefly/Renilla luciferase ratio relative to plate median” is about 1.1, and the highest 2% start at about 1.6. Many of the other results were omitted from the sample, so the highest values are more common in it than they were.

Tested on: HEK293T (UBE3A T485A transfected, BAR Wnt reporter)
Assay: Wnt reporter firefly/Renilla luciferase ratio relative to plate median (fold (linear ratio)); higher = more Wnt/beta-catenin reporter activation
Settings: 24 h
In short: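 Chemicals were robotically dosed at 0.01–100 uM for 24 h onto HEK293T cells, starting four hours after transfection with a BAR firefly luciferase Wnt reporter, TK-Renilla and an expression plasmid. The cells had been plated at 4500 cells/well in DMEM with 10% FBS at 37°C and 5% CO2. Following a Dual-Glo luciferase readout, the firefly/Renilla ratio served as the Wnt activity measure and raw Renilla as the cell health measure, both median-centred on each plate. Each value is the mean of four biological replicates.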

SMILES	Wnt reporter firefly/Renilla luciferase ratio (concentration: 0.1 uM)	Wnt reporter firefly/Renilla luciferase ratio (concentration: 1 uM)	Wnt reporter firefly/Renilla luciferase ratio (concentration: 10 uM)	Wnt reporter firefly/Renilla luciferase ratio (concentration: 100 uM)	Wnt reporter firefly/Renilla luciferase ratio (concentration: 0.01 uM)
CCCN(CCOc1c(Cl)cc(Cl)cc1Cl)C(=O)n1ccnc1 [Prochloraz]	1.15	0.904	1.05	0.247	1.14
CCOc1cc(Oc2ccc(C(F)(F)F)cc2Cl)ccc1[N+](=O)[O-] [Oxyfluorfen]	1.05	0.917	1.07	0.292	1.01
Oc1ccccc1Cl [2-Chlorophenol]	0.951	0.944	1.24	1.52	
CCNc1nc(Cl)nc(NC(C)C)n1 [Atrazine]	1.38	1.15	1.29	1.18	1.45
CC(Cl)(Cl)C(=O)O [Dalapon]	1.05	1.18	1.08	1.25	
CC(C)(C)c1ccccc1O [2-tert-Butylphenol]	1.53	1.54	1.25	0.813	
Cn1cc(-c2ccccc2)c(=O)c(-c2cccc(C(F)(F)F)c2)c1 [Fluridone]	1.28	0.917	0.825	0.175	
CNC(=O)N(C)c1nnc(C(C)(C)C)s1 [Tebuthiuron]	1.39	1.32	1.67	1.5	1.35
CCCCCCCCCCCCCN1CC(C)OC(C)C1 (stereo unspecified) [Tridemorph]	1.09	1.23	1.04	1.05	
CCOc1cccc([C@]2(N3CCN(c4ccccc4)CC3)CC[C@@H](C)CC2)c1.CS(=O)(=O)O	1.38	0.926	1.05	1.12	
CNC(=O)/C=C(\C)OP(=O)(OC)OC [Monocrotophos]	1.1	1.22	1.06	1.12	0.971
Nc1c(Cl)cc([N+](=O)[O-])cc1Cl [Dicloran]	1.64	0.962	1.29	0.345	1.85
COC(=O)c1ccccc1C(=O)OC [Dimethyl phthalate]	1.21	1.21	1.2	1.42	1.03
COc1cc(OC)nc(NC(=O)[N-]S(=O)(=O)c2ncccc2OCC(F)(F)F)n1.[Na+] [Trifloxysulfuron-sodium]	1.02	1.23	1.22	1.52	1.06
CN1C2CC(OC(=O)C(CO)c3ccccc3)CC1C1OC12 (stereo unspecified) [Scopolamine]	1.56	1.15	1.24	1.26	1.61
CON=C(C(=O)OC)c1ccccc1CON=C(C)c1cccc(C(F)(F)F)c1 [Trifloxystrobin]	1.03	0.939	0.327		0.871
CCOc1nc(F)cc2nc(S(=O)(=O)Nc3c(Cl)cccc3Cl)nn12 [Diclosulam]	1.38	0.954	1.05	0.892	1.4
CCCCOC(=O)[C@@H](C)Oc1ccc(Oc2ccc(C#N)cc2F)cc1 [Cyhalofop-butyl]	0.959	1.06	0.848	0.697	1.1
Clc1cccc(C(Cl)(Cl)Cl)n1 [Nitrapyrin]	1.01	0.881	1.03	1.23	1.08
Clc1cccc(Cl)c1 [1,3-Dichlorobenzene]	1.15	1.18	1.45	1.77	
Nc1ccc(-c2ccc(N)cc2)cc1 [Benzidine]	1.22	1.11	1.23	0.579	
CCNC(=O)NC(=O)/C(C#N)=N/OC [Cymoxanil]	1.34	1.15	1.29	1.1	1.42

SMILES	Wnt reporter firefly/Renilla luciferase ratio (concentration: 0.1 uM)	Wnt reporter firefly/Renilla luciferase ratio (concentration: 1 uM)	Wnt reporter firefly/Renilla luciferase ratio (concentration: 10 uM)	Wnt reporter firefly/Renilla luciferase ratio (concentration: 100 uM)	Wnt reporter firefly/Renilla luciferase ratio (concentration: 0.01 uM)
Nc1c(Cl)c(Cl)nc(C(=O)O)c1Cl [Picloram]	1.47	1	1.13	1.28	0.972
O=C(Oc1ccc(Br)cc1)N1CCN2CCC1CC2	1.11	0.988	1.09	0.334	
CC(C)Nc1nc(Cl)nc(NC(C)C)n1 [Propazine]	1.1	1.01	1.03	1.11	1.55
Oc1c(Cl)cc(Cl)cc1Cl [2,4,6-Trichlorophenol]	0.821	1.09	1.37	0.524	
CCCCOC(=O)c1ccccc1C(=O)O [Monobutyl phthalate]	1.12	2.24	1.14	1.75	1.07
CCOP(=S)(OCC)SCSCC [Phorate]	1.03	0.934	1.08	1.3	
COP(=S)(OC)SCN1C(=O)c2ccccc2C1=O [Phosmet]	1.07	0.925	1.47	1.65	
CCC(=O)Nc1ccc(Cl)c(Cl)c1 [Propanil]	1.71	0.955	1.25	0.294	1.31
CCCN(CCC)N=O [N-Nitrosodipropylamine]	1.18	0.939	1.15	1.06	
C#CCOS(=O)OC1CCCCC1Oc1ccc(C(C)(C)C)cc1 (stereo unspecified) [Propargite]	1.16	1.02	0.934	0.259	1.24
Nn1cnnc1 [4-Amino-1,2,4-triazole]	1.22	0.928	1.27	1.43	
COc1cccc(NCC(F)Cn2c3ccc(Br)cc3c3cc(Br)ccc32)c1 (stereo unspecified)	1.11	1.28	0.896	1.01	0.859
COc1ccc(C(c2ccc(OC)cc2)C(Cl)(Cl)Cl)cc1 [Methoxychlor]	1.13	1.12	1.25	1.04	0.858
CCOP(=S)(OCC)Oc1cc(C)nc(C(C)C)n1 [Diazinon]	0.815	1.01	1.25	1.14	0.789
NC1=NC(O)C2C3OC4(O)OC(C(O)C2(N1)C4O)C3(O)CO (stereo unspecified) [Tetrodotoxin (TTX)]	1.12	1.09	1.06	1.8	1.05
N#Cc1cc(Br)c(O)c(Br)c1 [Bromoxynil]	0.882	0.923	0.998	0.286	0.815
ClC1=C(Cl)C2(Cl)C3C(Cl)C=CC3C1(Cl)C2(Cl)Cl (stereo unspecified) [Heptachlor]	0.972	1.07	1.17	1.24	
N#Cc1c(Cl)c(Cl)c(Cl)c(C#N)c1Cl [Chlorothalonil]	0.784	1.16	0.725		0.876
Clc1ccc(C(c2ccc(Cl)cc2)C(Cl)Cl)cc1	0.983	0.999	0.984	1.16	
C1=Cc2cccc3cccc1c23 [Acenaphthylene]	1.29	1.26	1.41	0.898	
CCOC1Oc2ccc(OS(C)(=O)=O)cc2C1(C)C (stereo unspecified) [Ethofumesate]	0.973	1.03	1.14	1.86	1.05
Cc1ccc([N+](=O)[O-])cc1C [1,2-Dimethyl-4-nitrobenzene]	0.844	1.17	1.19	1.42	

SMILES	Wnt reporter firefly/Renilla luciferase ratio (concentration: 0.1 uM)	Wnt reporter firefly/Renilla luciferase ratio (concentration: 1 uM)	Wnt reporter firefly/Renilla luciferase ratio (concentration: 10 uM)	Wnt reporter firefly/Renilla luciferase ratio (concentration: 100 uM)	Wnt reporter firefly/Renilla luciferase ratio (concentration: 0.01 uM)
CCOCCOC(C)=O [2-Ethoxyethyl acetate]	1.05	0.896	1.18	1.3	
CCCCCCCCOC(=O)c1ccccc1C(=O)OCCCCCCCC [Dioctyl phthalate]	1.21	1.11	1.04	1.25	
O=P(O)(O)CCCl [Ethephon]	1.23	1.18	0.988	1.19	0.756
c1ccc(OP(Oc2ccccc2)Oc2ccccc2)cc1 [Triphenyl phosphite]	0.971	1.06	1	1.26	
CCON=C(CC)C1=C(O)CC(c2c(C)cc(C)cc2C)CC1=O (stereo unspecified) [Tralkoxydim]	1.54	1.03	1.05	0.67	1.14
COS(C)(=O)=O [Methyl methanesulfonate]	0.999	0.797	1.14	1.24	
c1ccc(NNc2ccccc2)cc1 [1,2-Diphenylhydrazine]	1.25	1.04	1.19	1.27	
Clc1ccc(C(c2ccccc2Cl)C(Cl)(Cl)Cl)cc1 (stereo unspecified)	0.989	0.858	0.978	1.08	
CCCCN(CCCC)N=O [N-Nitrosodibutylamine]	0.968	0.902	1.04	1.27	
ClC1=C(Cl)C(Cl)(Cl)C(Cl)=C1Cl [Hexachlorocyclopentadiene]	1.24	0.958	1.02	0.638	
CC(C)(C)C(O)/C(=C\c1ccc(Cl)cc1Cl)n1cncn1 (stereo unspecified) [Diniconazole]	1.05	0.977	0.744		1.09
ClCC(Cl)CCl [1,2,3-Trichloropropane]	1.21	1.09	1.12	1.41	
O=C(O)C(F)(F)C(F)(F)C(F)(F)C(F)(F)C(F)(F)C(F)(F)C(F)(F)C(F)(F)F	1.29	0.95	1.12	0.369	
CS/C(C)=N/OC(=O)N(C)SN(C)C(=O)O/N=C(\C)SC [Thiodicarb]	1.86	1.6	1.15		1.53
O=[N+]([O-])c1ccc(Cl)c(Cl)c1 [3,4-Dichloronitrobenzene]	1.21	1.14	1.29	1.54	
CN(C)c1ccc(Cc2ccc(N(C)C)cc2)cc1 [4,4'-Methylenebis(N,N-dimethylaniline)]	1.02	1.07	1.14	0.474	
NC(=O)[O-].[NH4+] [Ammonium carbamate]	0.817	0.94	0.934	1.31	
O=S(=O)([O-])C(F)(F)C(F)(F)C(F)(F)C(F)(F)C(F)(F)C(F)(F)F.[K+]	1.21	0.967	1.07	1.21	
Clc1ccc(C(Cl)(Cl)Cl)cc1 [4-Chlorobenzotrichloride]	1.23	0.884	1.42	2.38	
CCCCOC(=O)c1ccccc1C(=O)OCCCC [Dibutyl phthalate]	0.942	0.947	1.05	0.275	0.897
CCN(CC)CCO [N,N-Diethylethanolamine]	1.01	1.07	0.956	1.44	
O=C(O)C(F)(F)C(F)(F)C(F)(F)C(F)(F)C(F)(F)F	1.16	1.48	1.38	2.14	
